High-throughput results as filed in PubChem BioAssay.
Sm TGR inh = qHTS Assay for the Inhibitors of Schistosoma Mansoni Peroxiredoxins. purified TGR, DTNB reduction, TNB absorbance 405 nm. Potency, µM (titrated, usually from 114 µM), without a hit: at the highest dose activity change, negative = inhibition, hits mostly inhibitors. 360,000 compounds, 3% hits. AID 485364, 2010; further: nearly all actives have a fitted effect of over 60% in size
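Kinetic colorimetric format: TGR-catalysed, NADPH-driven DTNB reduction monitored via TNB absorbance. Enzyme dispensed at 20 nM; compound exposure 15 min at room temperature before reaction start.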
AmpC detergent = qHTS Inhibitors of AmpC Beta-Lactamase (assay with detergent) | P00811 | AmpC hydrolysis of nitrocefin, absorbance 480 nm, 0.01% Triton | Potency, µM (highest dose often 114 µM), inactives show at the highest dose activity change, negative = inhibition, most hits filed as inhibitors | 370,000 compounds, 0.041% hits | AID 485294, 2010;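 further: 0% = no-compound wells and -100% = no-enzyme wells; nearly all actives have a fitted effect of over 25% in size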
Target sequence (P00811 whole entry, looked up): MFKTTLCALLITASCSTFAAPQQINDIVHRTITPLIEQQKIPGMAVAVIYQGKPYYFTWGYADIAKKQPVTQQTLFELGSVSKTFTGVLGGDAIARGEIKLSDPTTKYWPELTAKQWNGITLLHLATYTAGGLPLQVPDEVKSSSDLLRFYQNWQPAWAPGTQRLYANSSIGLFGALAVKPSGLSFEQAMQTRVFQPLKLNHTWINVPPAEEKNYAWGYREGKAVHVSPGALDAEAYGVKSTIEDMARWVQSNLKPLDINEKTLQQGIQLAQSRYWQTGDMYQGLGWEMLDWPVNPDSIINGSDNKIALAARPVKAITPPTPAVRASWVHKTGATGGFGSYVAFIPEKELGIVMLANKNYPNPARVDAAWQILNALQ
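AmpC (5.3 nM in the dispensed reagent) in 20 mM phosphate pH 7.0 with 0.01% (detergent screen) or 0.0001% Triton X-100 was preincubated with compounds for 15 min at room temperature. Nitrocefin was then added from an 800 uM solution, and hydrolysis was followed at 480 nm.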
AmpC inh no detg = qHTS Inhibitors of AmpC Beta-Lactamase (assay without detergent); P00811; AmpC nitrocefin hydrolysis, absorbance 480 nm, 0.0001% Triton; Potency, µM (doses to about 57.1 µM), for inactives: at the highest dose activity change, negative = inhibition, usual class: inhibitors; 330,000 compounds, 0.52% hits; AID 485341, 2010;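 further: plate controls were no compound for no effect and no enzyme for full effect; nearly all actives have a fitted effect of over 20% in size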
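20 mM phosphate pH 7.0 + 0.01% (detergent screen) or 0.0001% Triton X-100; 5.3 nM AmpC reagent; cpd preinc 15 min RT; nitrocefin (800 uM stock) to start; A480 q20 s × 4 min; Activity was normalised to no-enzyme and no-compound control wells.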
* marks the source's active call; other numbers are inactive results; ? = inconclusive; · = no result shown; [ ] = remark or other dose. Rows were chosen to be rich in hits. Some 3.3% of all compounds tested hit in one or more screens of this group. The call rests on the fitted dose curve; in most records, active means well fitted curve in the direction sought with a large enough effect; inconclusive means small, poorly fitted or top-dose-only effect, or another doubt; inactive means no such curve, though single readings can be large; an effect the other way counts as inactive or inconclusive. Unless noted, on the % scale 0 is the no-effect control and ±100 the full control effect; potency means the concentration at half of the fitted maximal effect.

SMILES	Sm TGR inh	AmpC detergent	AmpC inh no detg
COc1ccc(NC(=O)Cc2ccc(Cl)c(Cl)c2)cn1	6.8%	1.1%	-37.8%
COc1ccc(NC(=O)CSc2nc(-c3ccco3)nc3cc(=O)[nH]n23)cc1	10µM*	3.1%	·
Cc1nc2ccccn2c(=O)c1NC(=O)c1cccc(F)c1	4.1%	14.6%	·
N#CC(c1ccccc1)C1CCN(Cc2ccccc2)CC1 (stereo not given)	89.1µM*	-3.3%	-10.4%
O=C(Nc1ncccc1Cl)C(Sc1ccccc1)c1ccccc1 (stereo not given)	15.1%	?	-16.0%
CCOC(=O)c1c(C)c(C(=O)N2CCN(C(=O)c3ccco3)CC2)c(C)n1C	7.4%	-2.8%	5.1%
COc1ccc(N(C(=O)c2cnccn2)C(C(=O)NCc2ccccc2)c2ccc(O)cc2)cc1 (stereo not given)	28.2µM*	8.5%	-14.8%
COc1ccccc1CNC(=O)Cn1nc(C(F)(F)F)cc1C	-5.0%	?	-14.2%
Cc1ccc(/C=C/C(=O)O)cc1S(=O)(=O)Nc1ccccc1C(=O)O	?	-2.8%	-16.5%
O=S(=O)(c1ccccc1)c1nc(-c2ccccc2)oc1N1CCCCC1	22.4µM*	4.3%	-20.7%
Cc1nc(NCCc2ccccc2)c2oc3ccccc3c2n1	1.7%	-0.8%	18.0%
COc1ccc(OC)c(/C=N/NC(=O)CCc2c(C)n[nH]c2C)c1	9.4%	-0.3%	-4.5%
COc1cccc(NC(=O)c2ccc3c(c2)OCO3)c1	0.0%	-9.7%	-19.1%
COCCNC(=O)c1c(NC(=O)c2cc(=O)c3cc(Cl)ccc3o2)sc2c1CCCC2	2.9%	-5.9%	·
Cc1ccccc1-c1ccc(C(=O)NCc2ccccc2)o1	-4.0%	-0.3%	-23.1%
CS(=O)(=O)Nc1ccc(C2=NN(S(=O)(=O)c3ccc(F)cc3)C(c3ccco3)C2)cc1 (stereo not given)	14.1µM*	3.7%	-42.0%
Cc1csc2ncnc(N3CCN(S(=O)(=O)c4cccc(C(F)(F)F)c4)CC3)c12	1.1%	-13.6%	34.5%
N#CC1=C(N)Oc2n[nH]c(-c3cccs3)c2C1c1ccncc1 (stereo not given)	4.6%	3.8%	-38.1%
CCOc1ccc(NC(=O)CSc2ccc(-c3sc(-c4ccccc4)nc3C)nn2)cc1	5.4%	9.7%	·
CCN(CC)Cc1cc(O)c(CN(CC)CC)cc1O	3.16µM*	-1.9%	-2.8%
O=c1ccn(Cc2ccc(F)cc2)c2ccnc(C(F)(F)F)c12	6.9%	-10.3%	1.6%
COc1ccccc1C(=O)Nc1ccc2c(c1)n(C)c(=O)n2C	3.7%	0.1%	-8.4%
COc1cc(C2CC(=O)c3c([nH]c(C(=O)OCc4ccc(C)cc4)c3C)C2)cc(OC)c1OC (stereo not given)	-2.7%	-3.8%	·
COC(=O)[C@]1(Cc2ccccc2)N[C@H](CN(C)C(=O)c2ccc(C)cc2)[C@@H]2C(=O)N(C)C(=O)[C@@H]21	·	·	61.5%
O=C(c1ccco1)N1CCN(c2cc(=O)n(-c3ccc(Cl)cc3)c(=O)[nH]2)CC1	57.5%	?	44.7µM*
SMILES	Sm TGR inh	AmpC detergent	AmpC inh no detg
CCOc1ccc(S(=O)(=O)NCc2cccs2)cc1C(C)C	-15.3%	-15.7%	16.2%
O=C(Nc1ccc(F)cc1F)N1CCc2c(sc3c2CCCC3)C1c1ccc(F)cc1 (stereo not given)	47.6%	15.3%	·
COc1cccc(NC(=O)C(=O)NCCc2ccc(F)cc2)c1	1.4%	1.4%	-21.6%
COc1cc(C(=O)Nc2ccncc2)cc(OC)c1OC	-8.2%	-13.5%	-3.2%
CCOc1cc(/C=C2\COc3ccccc3C2=O)ccc1OCC(=O)N(C)C	?	-2.3%	162.3%
O=C(Cc1ccsc1)N1CCN(S(=O)(=O)c2ccccc2F)CC1	-8.0%	-14.6%	-23.3%
Nc1nc(CCl)nc(Nc2ccc3ccccc3c2)n1	15.8µM*	1.0%	-14.6%
COC(=O)C1=C(CS(=O)(=O)c2ccc(OC)c(OC)c2)NC(=O)NC1c1ccc(O)c(OC)c1 (stereo not given)	5.3%	3.9%	-10.0%
Cc1ccc(S(=O)(=O)NCCC(=O)Nc2cccc(S(=O)(=O)N3CCCC3)c2)cc1C	·	·	-6.6%
CCCC[C@]12Cc3ccccc3[C@H](O1)C1=C(O2)C(=O)c2ccccc2C1=O	0.6%[22.9 µM]	-6.7%[22.9 µM]	-26.9%[11.4 µM]
Cn1cc(S(=O)(=O)N2CCN(c3ccccc3)CC2)c(=O)n(C)c1=O	5.9%	-14.4%	39.8µM*
CC1(C)NC(=O)N(c2ccc([N+](=O)[O-])c(C(F)(F)F)c2)C1=O	-8.4%	-11.9%	-6.7%
COc1cc(/C=C2\N=C(c3c(-c4ccccc4)noc3C)OC2=O)ccc1OC(C)=O	-5.9%	11.7%	2.9%
Cc1c(C(=O)N2c3ccccc3CC2C)oc2ccccc12 (stereo not given)	3.3%	3.0%	-18.5%
COc1ccc(CNS(=O)(=O)c2ccc(-c3ccc(=O)[nH]n3)o2)cc1	89.1µM*	-0.4%	-10.3%
CCOC(=O)c1c(C)[nH]c(C)c1S(=O)(=O)N(C)CC(=O)NCc1ccc(Cl)cc1	22.2%	10.1%	·
CCOc1ccccc1N(CC(=O)NCCSCc1ccco1)S(=O)(=O)c1ccccc1	39.8µM*	?	-10.0%
Cc1cccc(NC(=O)CN2C(=O)S/C(=C\c3ccc(O)c([N+](=O)[O-])c3)C2=O)c1	0.5%	0.6%	-42.3%
CN(C)CCNc1oc(COc2ccc(Cl)cc2)nc1C#N	28.2µM*	4.5%	-4.9%
CC(=O)Nc1ccc(N2C(=O)c3cccc4c(O)ccc(c34)C2=O)cc1	?	0.0%	-20.6%
Cc1cc(C(=O)N2CCOCC2)n(-c2ccccc2)n1	-0.2%	9.7%	-2.8%
CCCN1CCN(S(=O)(=O)c2cn(C)nc2C)CC1	?	1.8%	-2.5%
O=C1CC(SCc2nc3ccccc3[nH]2)C(=O)N1c1ccc(Cl)cc1 (stereo not given)	25.1µM*	?	-45.1%
COc1ccc(-c2nn(-c3ccccc3)cc2C(=O)N(C)CC(=O)Nc2ccc(N3CCOCC3)cc2)cc1	-0.4%	-7.3%	-10.3%
COc1ccc2c(c1)NC(c1ccc(Cl)cc1)=NC(c1cccs1)=N2	8.8%	21.1%	·
SMILES	Sm TGR inh	AmpC detergent	AmpC inh no detg
COC(=O)COc1ccc(C2Nc3c(Cl)ccc(C(=O)O)c3C3C=CCC32)cc1 (stereo not given)	3.55µM*	-10.2%	-26.5%
CCOc1cc(CNc2ccc3c(c2)CCC3)ccc1O	?	2.3%	-21.5%
COc1ccccc1Nc1ccc(NC(=O)c2cccc([N+](=O)[O-])c2C)cc1	-5.1%	0.9%	3.16µM*
C/C(=N\NC(=O)CN1CCN(S(=O)(=O)c2ccc(C)cc2)CC1)c1ccncc1	-1.2%	-5.5%	15.4%
Cc1cccc(N2CCN(C(=O)CCS(=O)(=O)c3ccc4c(c3)CC(=O)N4C)CC2C)c1 (stereo not given)	12.6µM*	2.7%	·
COc1ccccc1OCC(=O)NCC1CCCN(Cc2cnn(C)c2C)C1 (stereo not given)	-11.2%	-6.6%	-17.0%
CCOC(=O)/C(=N/Nc1ccccc1)N1CCCc2ccccc21	7.3%	18.4%	25.1µM*
COc1cccc(N2CC(C(=O)Nc3nnc(SCC(=O)NCc4ccco4)s3)CC2=O)c1 (stereo not given)	50.1µM*	-1.0%	-43.1%
